In PubChem BioAssay AID720504 (National Center for Advancing Translational Sciences (NCATS), 2013) one finds max response, negative = inhibition and Potency data, which are given here for 59 molecules.

Molecules are shown by their SMILES. In all, about 360,000 compounds went through this assay and about 10,000 (2.8%) were called active. About 4% were inconclusive and are not listed. Calls follow the shape of the dose curve; as a rule, active = well fitted inhibition curve with a large enough effect; inconclusive = small, poorly fitted or top-dose-only effect; inactive = flat fitted curve, though single readings scatter. Only a selection was taken, and actives are over-represented in it overall.
% is scaled to controls: 0 for no effect and ±100 for the full control effect; potency is read from the fitted curve at half-maximal effect.

In the assay the target is Serine/threonine-protein kinase PLK1 (Homo sapiens) (UniProt P53350). Nature of the assay: qHTS for Inhibitors of PLK1-PDB (polo-like kinase 1 - polo-box domain): Primary Screen. Also: nearly all actives have a fitted effect of over 65% in size. As to max response, negative = inhibition: series mostly up to about 57 µM. As to conditions: Plk1 PBD binding of FITC phosphopeptide, fluorescence polarization. From the text: The polo-like kinase 1 (Plk1) is a member of a conserved subfamily of serine / threonine protein kinases that plays a pivotal roles in cell proliferation. It has a C-terminal non-catalytic region called the polo-box domain (PBD) that plays a crucial role in the subcellular localization of the Plk1. […] Furthermore, depletion of the overexpressed Plk1 by RNAi efficiently induces apoptotic cell death in cancer and reduces tumor growth in mouse xenograft models. Thus, targeting Plk1 is an appealing strategy for anti-cancer therapy. Therefore, this project aimed to screen the Molecular Libraries Small Molecule Repository (MLSMR) using a novel approach to find inhibitors that target the Plk1 PBD instead of the conventional N-terminal catalytic domain. This project employed a fluorescence polarization (FP) assay using a FITC-conjugated phospho-9-mer (p-9-mer) peptide and purified human Plk1 PBD protein. The identified small molecule inhibitors of Plk1 PBD can then further be developed into useful tools for biomedical and clinical research that complements or replaces current relevant disease therapy. NIH Chemical Genomics Center [NCGC] NIH Molecular Libraries Probe Centers Network [MLPCN] MLPCN Grant: MH100728 Assay Submitter (PI): Kyung Lee, NCI
Serine/threonine-protein kinase PLK1 (Homo sapiens), sequence (P53350 whole entry, looked up, the tested form may be a part): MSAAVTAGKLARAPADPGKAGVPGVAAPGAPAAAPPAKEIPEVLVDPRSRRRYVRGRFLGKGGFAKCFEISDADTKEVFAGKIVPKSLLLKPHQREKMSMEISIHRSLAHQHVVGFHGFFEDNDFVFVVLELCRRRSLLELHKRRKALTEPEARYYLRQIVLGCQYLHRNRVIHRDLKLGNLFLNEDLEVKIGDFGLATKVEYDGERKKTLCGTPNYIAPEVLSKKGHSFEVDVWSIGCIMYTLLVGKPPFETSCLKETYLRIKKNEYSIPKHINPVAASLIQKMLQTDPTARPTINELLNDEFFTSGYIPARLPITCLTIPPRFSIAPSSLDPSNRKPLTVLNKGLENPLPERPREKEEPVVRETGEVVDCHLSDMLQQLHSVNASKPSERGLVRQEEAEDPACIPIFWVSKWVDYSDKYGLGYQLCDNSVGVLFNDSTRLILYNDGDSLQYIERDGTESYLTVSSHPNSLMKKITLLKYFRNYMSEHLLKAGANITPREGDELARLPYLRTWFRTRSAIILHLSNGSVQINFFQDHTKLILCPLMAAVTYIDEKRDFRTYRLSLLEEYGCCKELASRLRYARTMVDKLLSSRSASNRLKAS
Four microliter of 25 nM FITC-p-9-mer + 60 nM Plk1 PBD in buffer solution (final concentrations 25 nM and 60 nM respectively) or 4 uL of 25 nM FITC-p-9-mer (final concentration 25 nM) in buffer will be dispensed into a 1,536 Greiner medium-binding black solid plate. Small molecules at final concentrations of 18 nM to 57 uM and positive control phospho-9-mer (sequence: Ac-PPLHSpTAI-NH2) at final concentrations 26 nM to 57 uM and phospho-13-mer (sequence: Ac-[…]pTAI-NH2) at final concentrations of 1 nM to 2.3 uM will be pin-transferred (23 nL) to the plate via a Kalypsys pin-tool robotics equipped with a 1,536-pin array. The reaction plate will be centrifuged for 1 min at 1000 rpm and incubated at room temperature for 10 min. The FITC fluorescence signals will be read using the PerkinElmer ViewLux plate reader at 480 / 20 nm excitation and 540 / 20 nm S and P polarization emission wavelengths. Reagent bottles will be kept submerged into 4 °C recirculating chiller bath and all liquid lines will be covered with aluminum foil to minimize degradation. Library plates will be screened starting from the lowest to the highest concentrations to minimize compound carryover. Vehicle only plates, with DMSO being pin-transferred instead of compound solutions, will be included regularly throughout the screen to record any systematic shifts in assay signal.
Turning to `O=C(C[C@H]1C[C@H]2c3cc(NS(=O)(=O)c4ccc(F)cc4)ccc3O[C@H]2[C@H](CO)O1)NCc1cc(F)ccc1F`, the max response, negative = inhibition is -5.98% (inactive). Still for that read-out and setting: for `CCOc1cc(/C=N/n2cnnc2)c(Br)cc1O` the value was -5.37% (inactive); for `O=[N+]([O-])c1ccc(CN2CC(N3CCC(c4ccccc4)CC3)CS2(=O)=O)cc1` (centres undefined), -13.3% (inactive). For the molecule `CC1=C/C(=N\OS(=O)(=O)c2ccccc2)C=CC1=O`, the Potency is 1.26 µM (active). On to `COC(=O)c1nc(NC(=O)c2ccc(Cl)cc2)n[nH]1`, for which the Potency is 26.7 µM (active). `CN(Cc1ccc(F)cc1)C(=O)COc1ccc2ccccc2c1`: the max response, negative = inhibition was -5.68% (inactive). Turning to `N#Cc1c(-c2ccccc2)cc(-c2ccccc2)nc1SCC(=O)O`, the Potency is 21.2 µM (active).

For `CC(=O)Nc1ccc(CNc2nc(NCCN(C)C)nc3cc(-c4ccccc4)sc23)cc1`, the max response, negative = inhibition is 0.652% (inactive). Regarding `O=C1CSC(=S)N1/N=C/c1ccc(O)c([N+](=O)[O-])c1`, the Potency was 23.8 µM (active).

In the case of `COc1ccc2[nH]c3c(C)c4cc[n+](C)cc4c(C)c3c2c1`, the max response, negative = inhibition was -4.23% (inactive). On to `O=C(OC1CC2CC1[C@H]1CCCCN1C2=O)N1CCOCC1` (some centres undefined), for which the max response, negative = inhibition was -1.86% (inactive). `Cc1cc2c(cc1C)N1C(=O)c3cc4ccccc4cc3NC(=O)C1C(=O)N2` (centres undefined): the max response, negative = inhibition was -4.16% (inactive). Same read-out and setting: for `CC(C)C[C@@H]1Cc2[nH][nH]c(=O)c2[C@H](CCc2ccccc2)O1` the value was -16.3% (inactive); for `COc1ccc(-c2nc3ccc(Br)cn3c2Cc2ccc(C)cc2)cc1OC`, -11% (inactive); for `CN(C)S(=O)(=O)c1ccc2oc(SCC(=O)Nc3ccccc3F)nc2c1`, -21.2% (inactive). Still for that read-out and setting: for `CN(C)/C=C/C(=O)c1ccccc1F` the value was -6.3% (inactive).

`CC(C)c1nc(SCC(=O)Nc2cccc(C(=O)O)c2)c2c3c(sc2n1)CCCC3`: the Potency is 42.3 µM (active). Regarding `COc1ccc(S(=O)(=O)N(C)C)cc1NC(=O)CSc1ncccn1`, the Potency is 15 µM (active). Turning to `COC(=O)[C@]12CCCCC=C1N(Cc1cccc3ccccc13)C(=O)[C@H](CC(=O)N1CCOCC1)C2`, the max response, negative = inhibition is -13.4% (inactive). Same read-out and setting: under `COc1cccc(C(O)c2nc(-c3ccc(C)c(C)c3)cs2)c1` (centres undefined) stands -8.07% (inactive). On to `O=C(CCc1ccccc1)NNc1ccc(F)cc1`, for which the max response, negative = inhibition was -17.7% (inactive).

On to `O=S1(=O)CC(N2CCN(Cc3ccccc3F)CC2)CN1Cc1cn(Cc2cccc(C(F)(F)F)c2)nn1` (centres undefined), for which the max response, negative = inhibition is -2.54% (inactive). As for `Cc1ccsc1/C=N/n1c(=S)[nH]nc(C)c1=O`, the max response, negative = inhibition was -9.18% (inactive).

As for `COc1ccc(-c2nn(-c3ccccc3)cc2/C=C2/SC(=S)N(CCCC(=O)O)C2=O)c(C)c1`, the Potency is 29.9 µM (active). Consider `Cc1noc(NS(=O)(=O)c2ccc(NC(=O)c3oc4ccc(F)cc4c3C)cc2)c1C`, for which the max response, negative = inhibition was -10.8% (inactive).

Turning to `O=C(NCc1ccccc1)C(c1ccc(F)cc1)N1CCN(C(=O)C2CCCO2)CC1` (centres undefined), the max response, negative = inhibition was 1.19% (inactive). For the molecule `CC1(C(=O)Nc2cccc3c2CCCC3)CCN1C(=O)CCc1ccc(Cl)cc1Cl` (centres undefined), the max response, negative = inhibition is 0.165% (inactive).

Take `Cc1ccccc1CSc1nnc(-c2ccccc2)c(=O)[nH]1`: the max response, negative = inhibition was -22.2% (inactive).

Regarding `CCOC(=O)c1ccccc1CN1C(=O)c2ccccc2S1(=O)=O`, the max response, negative = inhibition is -6.41% (inactive). Same read-out and setting: under `CN(Cc1nc2ccccc2s1)C(=O)c1ccc(F)cc1` stands -6.86% (inactive); under `CN(CC(=O)Nc1ccc(F)cc1)C(=O)c1ccc(-c2ccc(Cl)cc2)o1`, -3.69% (inactive). With `CCN(CC)CCN(C)C(c1ccnc2ccccc12)c1nnnn1-c1ccc2c(c1)OCCO2` (centres undefined), the max response, negative = inhibition was -13.1% (inactive). As for `O=C(Nc1cc(S(=O)(=O)N2CCOCC2)ccc1Cl)c1cc(=O)c2ccccc2o1`, the max response, negative = inhibition was 1.44% (inactive). On the same count and under the same terms, under `O=S(=O)(Nc1ccc2nc(N3CCOCC3)sc2c1)c1ccccc1` stands -10.1% (inactive); under `S=C(NN=Cc1ccccn1)Nc1ccccn1`, -6.29% (inactive). In the case of `Cc1cn([C@H]2C[C@H](O)[C@@H](CNC(=O)[C@H](N)Cc3cccnc3)O2)c(=O)[nH]c1=O`, the max response, negative = inhibition was -0.77% (inactive). For `CCCCn1nnnc1C(c1ccccc1)N1CCN(c2ccccc2OC)CC1` (centres undefined), the max response, negative = inhibition was -14.9% (inactive).

For `CC(C)(C)c1nnc(NC(=O)C2c3ccccc3Oc3ccccc32)s1`, the Potency is 2.67 µM (active). With `CC1(C(=O)NCc2ccc3c(c2)OCO3)CCN1CCc1ccccc1` (centres undefined), the max response, negative = inhibition is 2.52% (inactive). On to `CC1(C(=O)NS(=O)(=O)C2CC2)CCCN(C(=O)CSc2ccccc2)C1` (centres undefined), for which the max response, negative = inhibition was -7.19% (inactive). As for `Cc1noc(C)c1CCC(=O)N1CCCC(CO)(Cc2ccccc2)C1` (centres undefined), the max response, negative = inhibition is -15.4% (inactive). `COc1ccc(-n2nc(C(=O)NCC(=O)N3CCCCCC3)c3ccccc3c2=O)cc1Cl`: the max response, negative = inhibition is 4.93% (inactive). As to `CCc1nnc(NC(=O)C2CC(=O)N(c3ccc4c(c3)OCCO4)C2)s1` (centres undefined), the Potency is 13.4 µM (active). Consider `CCc1nc2c(OCc3ccc(Cl)cc3Cl)cccn2c1N(C)C(=O)C(C)C`, for which the max response, negative = inhibition is 3.78% (inactive).

Consider `Clc1cccc(Cc2c(-c3cccc(Cl)c3)nc3ccc(Cl)cn23)c1`, for which the max response, negative = inhibition is -13.7% (inactive).

With `CC1(C(=O)NS(=O)(=O)c2cccc(F)c2)CCN1C(=O)Cc1ccc(Cl)cc1Cl` (centres undefined), the max response, negative = inhibition is 1.99% (inactive).

Take `CCOc1cc(C(=S)N2CCOCC2)ccc1OS(=O)(=O)c1ccc(Br)cc1`: the max response, negative = inhibition is -16.5% (inactive). Consider `Cc1ccc(F)c(S(=O)(=O)NC(=O)C2(C)CCN2C(=O)CCc2cccs2)c1` (centres undefined), for which the max response, negative = inhibition is -3.35% (inactive). Regarding `C[C@H]1CN([C@@H](C)CO)C(=O)c2cc(Br)cnc2O[C@H]1CN(C)S(=O)(=O)c1cccs1`, the max response, negative = inhibition is -9.15% (inactive). The same measure, in the same setting: under `CCC(c1nnnn1-c1ccc2c(c1)OCCO2)N1CCN(c2ccc(C(F)(F)F)cn2)CC1` (centres undefined) stands 3.69% (inactive); under `Cn1c(CNC(=O)c2ccco2)nnc1SCC(=O)N1CCN(c2ccccc2)CC1`, -4.04% (inactive). In the case of `Cc1ccnc(NS(=O)(=O)c2ccc(NC(=O)c3ccc(S(=O)(=O)N4CCOCC4)cc3)cc2)n1`, the max response, negative = inhibition is -5.87% (inactive). As to `CCCn1c(=S)[nH]c2ccc(C(F)(F)F)cc21`, the Potency is 10.6 µM (active).

In the case of `CCCCN(C=O)c1c(CC)nc2c(OCc3ccccc3C(=O)OC)cccn12`, the max response, negative = inhibition is -4.2% (inactive). Still for that read-out and setting: for `COc1ccc(C2OC(CCc3ccccc3)Cc3[nH]c(=S)[nH]c(=O)c32)cc1` (centres undefined) the value was -0.658% (inactive); for `O=C(NC1CCN(C(=S)Nc2ccc(Cl)cc2)CC1)C1CCCCC1`, -11.1% (inactive).

Take `COc1ccc(/C=C2\SC(=S)N(CCC(=O)N3CCOCC3)C2=O)cc1OC`: the max response, negative = inhibition was -7.23% (inactive). On the same count and under the same terms, for `O=[N+]([O-])c1cccc(/C([O-])=C(/C(=S)Nc2ccccc2F)[n+]2ccccc2)c1` the value was -15% (inactive); for `CCC(CC)c1nnc(NC(=O)C2=COCCO2)s1`, -0.0349% (inactive).
